Results from PubChem BioAssay (NCI).
This is part of a sample that, as a whole, favours compounds with a hit. Of some 83,000 tested, about 20% had one in any assay.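 Step 1: grow cells in 96-well plates. Step 2: add test compound at a single concentration. Step 3: incubate 48 h. Step 4: record percent growth.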 Values without a mark were called inactive. Active and inactive are the calls of the source. How the source made its calls: active means growth percent below 10; inactive means the rest.

Assays:
Experiment in all cases: NCI-60 one-dose screen, 48 h (100 = growth as untreated, 0 = no growth, -100 = all killed)
Settings in all cases: 10 µM unless noted
NCI-H23 lung = test system: NCI-H23 lung
NCI-H226 lung = test system: NCI-H226 lung
NCI-H322M lung = test system: NCI-H322M lung
HOP-62 NSCLC = test system: HOP-62 NSCLC
NCI-H460 lung = test system: NCI-H460 lung
NCI-H522 lung = test system: NCI-H522 lung
A549/ATCC NSCLC = test system: A549/ATCC NSCLC
786-0 renal = test system: 786-0 renal
COLO 205 colon = test system: COLO 205 colon
HOP-92 NSCLC = test system: HOP-92 NSCLC

Structure (SMILES) | growth (NCI-H23 lung) | growth (NCI-H226 lung) | growth (NCI-H322M lung) | growth (HOP-62 NSCLC) | growth (NCI-H460 lung) | growth (NCI-H522 lung) | growth (A549/ATCC NSCLC) | growth (786-0 renal) | growth (COLO 205 colon) | growth (HOP-92 NSCLC)
CC1=NNC(=O)C1CCC(=O)N/N=C(\C)c1ccc2ccccc2c1 (stereo not drawn) | 104% | 99.6% | 122% | 115% | 108% | 96.1% | 95.3% | 103% | 167% | 
O=S(=O)(c1ccccc1)N1CCCc2ccccc21 | 102% | 104% | 99% | 94.2% | 107% | 82.2% | 91.4% | 102% | 112% | 
O=C1CCC(NC(=S)Nc2ccccc2)N1 (stereo not drawn) | 91.2% | 103% |  | 109% | 115% | 92.8% | 101% | 105% | 120% | 102%
O=C(CSc1nc2sc3c(c2c(=O)n1Cc1ccccc1)CCCC3)N1CCN(c2ccccc2)CC1 | 90.9% | 94.6% |  | 88.3% | 103% | 81.1% | 73% | 103% | 112% | 103%
CN1CCN(CC#CCNC(=O)[C@]23CCC(C)(C)C[C@H]2C2=CC[C@@H]4[C@@]5(C)Cc6c([nH]c7ccccc67)C(C)(C)[C@@H]5CC[C@@]4(C)[C@]2(C)CC3)CC1 | 95.8% | 93.9% |  | 91.9% | -25.3% (active) | 67% | 52.8% | 64.5% | 51.2% | 52.7%
Cc1ccc2[nH]c(=O)cc(-n3nncc3COc3ccc(C=O)cc3)c2c1 | 103% | 90.3% |  | 101% | 106% | 89.7% | 103% | 102% | 128% | 95.6%
O=C(Nc1sc2c(c1C(=O)O)CCCC2)c1cccc(C(F)(F)F)c1 | 90.1% | 103% |  | 104% | 78.5% | 78.7% | 85.3% | 94% | 113% | 79.2%
O=S(=O)(c1cccc(NC2=Nc3cccc4cccc2c34)c1)N1CCCC1 | 60.8% | 62.3% |  | 91.5% | 50.7% | 75.3% | 66.3% | 82.9% | 95.6% | -3.41% (active)
[2H]C1([2H])NC([2H])([2H])C([2H])([2H])N(c2ccc(Nc3ncc4cc(C(=O)N(C)C)n(C5CCCC5)c4n3)nc2)C1([2H])[2H] | 69.9% | 71.2% |  | 60.3% | 62.7% | 82.7% | 51.5% | 61.1% | 38.3% | 76.1%
C=C(C)[C@@H]1CC[C@]2(C(=O)NCCCN(CCC#N)CCC#N)CC[C@]3(C)[C@H](CC[C@@H]4[C@@]5(C)CCC(=O)C(C)(C)[C@@H]5CC[C@]43C)[C@@H]12 | 109% | 102% |  | 105% | 104% | 93.5% | 91.2% | 94.2% | 111% | 82.4%
Cc1cc2nc(-c3ccccc3)c(-c3ccccc3)nc2cc1C | 98.2% | 94.9% |  | 111% | 102% | 94.9% | 97.9% | 95.4% | 119% | 89.6%
Cc1ccccc1C(c1ccccc1)c1ccccc1C | 94.4% | 22.1% |  | 69.5% | 101% | 77.1% | 73.6% | 98.8% | 105% | 79.7%
O=C(c1ccccc1)N1N=C(c2ccc(-n3ccc(C(F)(F)F)n3)cc2)CC1c1ccc[nH]1 (stereo not drawn) | 96.4% | 95.1% |  | 105% | 100% | 76.5% | 82% | 87.3% | 101% | 113%
C#CC(=O)Nc1cccc2c1cc(C)n2-c1nc2c(c(NCc3ccccc3)n1)CCCC2 | -43.1% (active) | -40.2% (active) |  | -46.8% (active) | -48.3% (active) | -82.2% (active) | -46.5% (active) | -53.1% (active) | -69.1% (active) | -53.8% (active)
CC(=O)c1cc2c(N)c(C(=O)Nc3cncc4ccccc34)sc2nc1C | 101% | 105% |  | 93.5% | 110% | 92.1% | 106% | 98.4% | 121% | 98.6%
CCNNC(=O)[C@@H]1[C@H](c2cc(OC)c(OC)c(OC)c2)c2cc3c(cc2[C@H](O)[C@H]1CO)OCO3 | 24% | -21.5% (active) |  | 36.3% | 1.59% (active) | -18.7% (active) | 9.99% (active) | 0.908% (active) | -63.6% (active) | 9.16% (active)
COc1cc(/C=N/NC(=O)c2ccccc2Nc2cccc(C(F)(F)F)c2)ccc1O | 91.5% | 88.3% |  | 93.4% | 100% | 81.9% | 100% | 75.7% | 106% | 67.6%
COC(=O)C1NC(=S)N(c2ccc(Cl)cc2)C1/C=C/c1ccccc1 (stereo not drawn) | 91% | 104% |  | 103% | 109% | 93.7% | 98.1% |  | 108% | 
O=C1Nc2ccccc2/C1=C\c1cccc(/C=C2/C(=O)Nc3ccccc32)n1 | -15.9% (active) | 2.74% (active) |  | -61.3% (active) | -60.9% (active) | 10% | 6.25% (active) | -84.4% (active) | -85.7% (active) | -31.7% (active)
O=C(CCN1CCCC1)Nc1ccc2c(Nc3ccccc3)c3ccccc3nc2c1 | 22.1% | 41.9% |  | 12.1% | -60.7% (active) | -33.7% (active) | 10.1% | 10.1% | -37.4% (active) | 14.3%
Cn1c2c(Cl)c(Cl)ccc2c2cc(N)[nH]c(=O)c21 | 76.2% | 59.2% |  | 51.3% | 81.9% | 92.4% | 15.1% | 70.2% | 92.1% | 29.9%
COc1ccc(Cn2nc3c(c2-c2cc(OC)c(OC)c(OC)c2)-c2oncc2CC3)cc1 | 79.8% | 106% |  | 96.7% | 107% | 12.7% | 95.2% | 85.1% | 99.1% | 78.2%
CCCCCCOc1ccc(C(=N)N(CCCC)CCCC)c2ccccc12 | -94.6% (active) | -70.5% (active) |  | -89% (active) | -57.7% (active) | -84.6% (active) | -83.1% (active) | -94% (active) | -79.9% (active) | -81.7% (active)
O=S(=O)(c1ccc(N/N=C\c2ccccc2)cc1)c1ccc(N/N=C/c2ccccc2)cc1 | 43.6% | 83.3% |  | 46.6% | 40.4% | 60% | 60% | 83.4% | 88.9% | 8.56% (active)
C[C@H]1[C@H](C)CC[C@]2(CO)CC[C@]3(C)C(=CC[C@@H]4[C@@]5(C)CCCNC(C)(C)[C@@H]5CC[C@]43C)[C@H]12 | 36.1% | -99% (active) |  | -23.1% (active) | -83.3% (active) | -77.8% (active) | 12% | -81% (active) | -78.3% (active) | -5.92% (active)
c1ccc(C2CC(c3cccc(Nc4ccncc4)c3)=NN2c2ccccc2)cc1 (stereo not drawn) | 85.8% | 96.1% |  | 71.1% | -41.9% (active) | 89.1% | 50.9% | 68.4% | -58% (active) | 55.5%
CN1CCN(c2ccc(NC3=C(Cl)C(=O)c4ncccc4C3=O)cc2C#N)CC1 | 51% | 94% |  | 103% | 94.8% | -56.9% (active) | 110% | 85.5% | 57.6% | -61.4% (active)
N/C(=N\N=C\c1cc2ccccc2s1)N/N=C/c1cc2ccccc2s1 | 103% | 99.5% |  | 110% | 102% | 91.8% | 106% | 5.55% (active) | 112% | 
CN1CCCC1=Nc1ccccc1 | 93.7% | 104% |  | 103% | 111% | 83.2% | 97.9% | 115% | 110% | 89%
